# Test results reported in paper PMC10726135, “HNF4α isoforms regulate the circadian balance between carbohydrate and lipid metabolism in the liver”.
# Over roughly 18,000 sequences, “log2 normalized intensity” has its median near 0.39; the highest 2% begin near 6.6. The sample as a whole holds a higher share of the highest values than the screen did.
# Target: T1, HNF4alpha2 (COS-7 nuclear extract) (Homo sapiens, UniProt P41235 1-474)
# T1 sequence: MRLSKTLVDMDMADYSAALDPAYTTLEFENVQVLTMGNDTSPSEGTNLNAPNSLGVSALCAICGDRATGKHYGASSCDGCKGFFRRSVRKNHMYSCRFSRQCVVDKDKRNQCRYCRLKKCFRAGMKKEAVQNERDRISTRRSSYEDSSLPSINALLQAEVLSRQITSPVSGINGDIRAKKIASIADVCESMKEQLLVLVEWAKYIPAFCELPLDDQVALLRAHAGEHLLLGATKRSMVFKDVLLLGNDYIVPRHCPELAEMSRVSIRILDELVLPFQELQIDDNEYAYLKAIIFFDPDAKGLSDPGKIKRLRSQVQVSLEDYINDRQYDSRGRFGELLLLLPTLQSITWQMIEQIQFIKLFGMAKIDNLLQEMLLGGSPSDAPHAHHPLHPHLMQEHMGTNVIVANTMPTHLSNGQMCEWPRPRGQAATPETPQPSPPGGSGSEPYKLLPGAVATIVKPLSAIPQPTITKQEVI
# Assay: protein-binding microarray; COS-7 nuclear extract on double-stranded Agilent 4x180k PBM; binding buffer, salt, pH and temperature not given in the material; high values mean tight binding
# Conditions: chain copies: 2; label: 3' end of strand 1 on the slide; dsDNA, one strand shown
# In short: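 A human HNF4α isoform was expressed in COS-7 cells by transient CaPO4 transfection, and nuclear extracts were prepared. These were applied to a custom Agilent SurePrint G3 4x180k array carrying ~44,000 test sequences in quadruplicate as double-stranded ~60-nt oligonucleotides, and an Agilent G2565CA scanner imaged bound HNF4α at 2-µm resolution. The background-corrected, normalized gProcessedSignal from Agilent software was used as the binding signal.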
row,Sequence,binding signal [log2 normalized intensity]
1,TTGAAGCTCCAAGATAGGAATGTACATAATGCCTAGGGAGATTAGAGTATCGGTCGA,1.11
2,CCCTGCCACTCTTTTTTAGACTTTGACCTCGCCTAGGGAGATTAGAGTATCGGTCGA,10
3,CTATCTGCCTGCAGGAGAGAGCAAAGTCCAGCCTAGGGAGATTAGAGTATCGGTCGA,7.16
4,GTTCTATGGGATGACCTTTGAGCAATAGGAGCCTAGGGAGATTAGAGTATCGGTCGA,5.15
5,CTTTAACGACCTTTGGACTTGAATTATCCTGCCTAGGGAGATTAGAGTATCGGTCGA,7.84
6,CCTTTGGACTGTGACCCCACCTCTCAGACAGCCTAGGGAGATTAGAGTATCGGTCGA,4.83
7,ACTGATCTCTGGCTTGATCCCTGAACTTTGGCCTAGGGAGATTAGAGTATCGGTCGA,3.32
8,GGACTCTGGAACCATCAGGATTCCAGAGGAGCCTAGGGAGATTAGAGTATCGGTCGA,1.86
9,TGCCCAGCTTGAATCACTCACTGACCTCTTGCCTAGGGAGATTAGAGTATCGGTCGA,3.98
10,TGGACTTTGATCCTGATGACTGCAGAGCTTGCCTAGGGAGATTAGAGTATCGGTCGA,5.26
11,AGCACCTGAAGAATTTGGACTTTGCACTAAGCCTAGGGAGATTAGAGTATCGGTCGA,8.43
12,AGTTTGGTGGACTTTGGCCGTGAAGCCGTCGCCTAGGGAGATTAGAGTATCGGTCGA,6.2
13,TTATCTTACATGCCTTATCTGGTTCAAAGGGCCTAGGGAGATTAGAGTATCGGTCGA,2.9
14,TAACGGTGAGGGAGGAGACTTTGACCTCTGGCCTAGGGAGATTAGAGTATCGGTCGA,6.61
15,CTAGGAGAGTCCGGGGCAAACAAGGGCAACGCCTAGGGAGATTAGAGTATCGGTCGA,-0.823
16,ATGCTATCTCCCAGTTCTTTTGACCTTTGCGCCTAGGGAGATTAGAGTATCGGTCGA,7.68
17,ATTCCCTTTCTCCTCCCCTCCCCTCCCCCCGCCTAGGGAGATTAGAGTATCGGTCGA,6.91
18,TGATAGCCTTTTACCTTGGCAGCCACTGAGGCCTAGGGAGATTAGAGTATCGGTCGA,-0.876
19,TTGAAAGGGACTTAGAATCGAATTGTGAAAGCCTAGGGAGATTAGAGTATCGGTCGA,-0.196
20,AGAGCACAACCTTTGGCCGTGCATGCTTGGGCCTAGGGAGATTAGAGTATCGGTCGA,1.84
21,AGGCCAAACAAAAATATGGACTTTGGAATTGCCTAGGGAGATTAGAGTATCGGTCGA,7.99
22,ATTCCTATCGCCCTTCTGTCAAGTCCAAAGGCCTAGGGAGATTAGAGTATCGGTCGA,-0.648

row,Sequence,binding signal [log2 normalized intensity]
1,GAGTCTGTTGTCTAACATTTTTGACCTTCAGCCTAGGGAGATTAGAGTATCGGTCGA,4.09
2,CTTGACCTTTGATCCAGGCTCAGTGGGCGTGCCTAGGGAGATTAGAGTATCGGTCGA,4.91
3,GTACCTTGACCTTCTCTGTTAACCCTTTGCGCCTAGGGAGATTAGAGTATCGGTCGA,3.76
4,TTCCACTGACTTGCAACCTTTGCCCTGTTGGCCTAGGGAGATTAGAGTATCGGTCGA,6.31
5,TTCCCTCATGATTTAGTAAGTTCAAGAAGAGCCTAGGGAGATTAGAGTATCGGTCGA,0.956
6,TAGGGCCTTGCTATGGAGTGGACTTTGGCTGCCTAGGGAGATTAGAGTATCGGTCGA,6.16
7,GAGGGATTTTCAGTATACTGACTTATCAGGGCCTAGGGAGATTAGAGTATCGGTCGA,0.535
8,TCACCCTCTCCACCCCCATGCAAGTTCCCAGCCTAGGGAGATTAGAGTATCGGTCGA,5.26
9,ACATGACCTTTGTCCGTTCCTGCCTGGAGCGCCTAGGGAGATTAGAGTATCGGTCGA,4.82
10,TGGACAACTGTACTTTGGACTGGGGACCTGGCCTAGGGAGATTAGAGTATCGGTCGA,5.1
11,AGATTCGGTGAGGGATTGTTTAGGTACAAAGCCTAGGGAGATTAGAGTATCGGTCGA,1.53
12,TTCCATTGAAGCAGAGTGTCCCATATCACAGCCTAGGGAGATTAGAGTATCGGTCGA,0.724
13,CTTTATACCTGTACGTTACTCTGTACCTCGGCCTAGGGAGATTAGAGTATCGGTCGA,1.19
14,CCCCCACTGCCTGACCCCAAGTAATAGCCGGCCTAGGGAGATTAGAGTATCGGTCGA,5.25
15,TCATCTTCAAAGCCAGCAATGGCAGGTCCAGCCTAGGGAGATTAGAGTATCGGTCGA,1.41
16,CAAACTTCTCCACTCTTCATAATTACCATTGCCTAGGGAGATTAGAGTATCGGTCGA,0.957
17,TCCTGATCCCTGAGGTCGGGGCCTGGTCTGGCCTAGGGAGATTAGAGTATCGGTCGA,0.683
18,AGAGCTCAGAAGCCACCAGTGCAAATATAAGCCTAGGGAGATTAGAGTATCGGTCGA,-0.972
19,TGGTGGCACAGGGAATGGCTCGTATGAATGGCCTAGGGAGATTAGAGTATCGGTCGA,0.46
20,ATCTCAGCTCACTGTAACCTTTGCCCCCCTGCCTAGGGAGATTAGAGTATCGGTCGA,8.75
21,ACTGCATTCCCTTTCTCCTCCCCTCCCCTCGCCTAGGGAGATTAGAGTATCGGTCGA,4.31
22,GACATCTGGAAATGTTTGTAGGGACTTTGAGCCTAGGGAGATTAGAGTATCGGTCGA,4.28

row,Sequence,binding signal [log2 normalized intensity]
1,GCCTAAGCAGGGCTAGACTTTAACCCCCTTGCCTAGGGAGATTAGAGTATCGGTCGA,5.53
2,TAGATAAGAGCTGAGGAAGTGCTGACCTTTGCCTAGGGAGATTAGAGTATCGGTCGA,5.77
3,TGCTCAGGGAGAAGCAAATATGTGTCCTCTGCCTAGGGAGATTAGAGTATCGGTCGA,0.314
4,GGAGATAACCCATCTGGGGAAAGTGCAAGGGCCTAGGGAGATTAGAGTATCGGTCGA,-0.913
5,TGTCTCCAGAAATCAACCTTTGATCGTTTGGCCTAGGGAGATTAGAGTATCGGTCGA,5.83
6,GATTTCATCTAAGGACAAACTTTGTCACTGGCCTAGGGAGATTAGAGTATCGGTCGA,1.15
7,CAGTTTGAAATTAGGCAATATGAGTAGAGCGCCTAGGGAGATTAGAGTATCGGTCGA,-0.693
8,AGCCTTATTCTTTGATCTCTTATCACCCTGGCCTAGGGAGATTAGAGTATCGGTCGA,1.86
9,AGATCTCAGTTGGTCCAAGGTACATGTCTCGCCTAGGGAGATTAGAGTATCGGTCGA,2.34
10,GACATAACACAGGTGACCTTTGCTCCGGTTGCCTAGGGAGATTAGAGTATCGGTCGA,7.4
11,AGGTACTAAGAGATTTGAATATGTACATGGGCCTAGGGAGATTAGAGTATCGGTCGA,1.38
12,TAATCAGAGCAGGAATTCTGATCTTTGACCGCCTAGGGAGATTAGAGTATCGGTCGA,7.18
13,TGCAAGTTACCTTGGGGTCAAAGTACATCCGCCTAGGGAGATTAGAGTATCGGTCGA,8.65
14,ATAAGACACATTCCATGCTTATCAGTGTACGCCTAGGGAGATTAGAGTATCGGTCGA,0.893
15,ACTGAATGTGACCTTTTGGACCACAGAGTGGCCTAGGGAGATTAGAGTATCGGTCGA,5.39
16,TCATGGCTCACTGCACCTTGACCTCCTGGGGCCTAGGGAGATTAGAGTATCGGTCGA,4.99
17,GTAACCTTTGCCCCCCAAGTTGAAGCCATCGCCTAGGGAGATTAGAGTATCGGTCGA,5.16
18,CCCCACCCCCACTGCCTGACCCCAAGTAATGCCTAGGGAGATTAGAGTATCGGTCGA,6.98
19,TTGACCTTCGAACCCTTGCCATTTACATCAGCCTAGGGAGATTAGAGTATCGGTCGA,5.38
20,GGACTTCGAATGGTATGCTAGAGTACTTGGGCCTAGGGAGATTAGAGTATCGGTCGA,1.23
21,GGACTTTGGGCTGTGTTTTGCCCCTGCAGAGCCTAGGGAGATTAGAGTATCGGTCGA,3.66
22,CAATGACCTTTGACCCTTCTCTGGGAGAAAGCCTAGGGAGATTAGAGTATCGGTCGA,8.21

row,Sequence,binding signal [log2 normalized intensity]
1,ACTTCAAAGGGTGTTGTGACTACCTGGTTAGCCTAGGGAGATTAGAGTATCGGTCGA,0.524
2,TCAGTCTGGTTGAGGCAAGCAAAAGCCAAGGCCTAGGGAGATTAGAGTATCGGTCGA,-0.985
3,TGCACAACGACCCTTGCTCTGTTTTCTGACGCCTAGGGAGATTAGAGTATCGGTCGA,1.89
4,GGACTTGGGACTTTCGAGTTAATGCTGGAGGCCTAGGGAGATTAGAGTATCGGTCGA,2.54
5,CACCCCCATCTATGCACTCTCACCTTGGGGGCCTAGGGAGATTAGAGTATCGGTCGA,0.591
6,TTACTGGACTTGATCCATTCTACCCCTGTGGCCTAGGGAGATTAGAGTATCGGTCGA,2.73
7,AACCTTCATCTCTCTTTGTTGACATCTGCTGCCTAGGGAGATTAGAGTATCGGTCGA,0.528
8,CATTGGACCCTCCCAGCCAAACCCCACTCCGCCTAGGGAGATTAGAGTATCGGTCGA,5.01
9,GGCAAAACACCCCTTTCACTTCTTCCCCTCGCCTAGGGAGATTAGAGTATCGGTCGA,3.8
10,GGAGAGGATGGGGACAAAGGTCAAGAAAGCGCCTAGGGAGATTAGAGTATCGGTCGA,5.86
11,AACTTTGCAGCAGATAATTACCTGGACTCTGCCTAGGGAGATTAGAGTATCGGTCGA,3.6
12,CTGCCAAAGCTCACAGATGTGGAATGAAACGCCTAGGGAGATTAGAGTATCGGTCGA,-0.0699
13,TGGCACCTGAAGCTGCCCTTTGCACATGCCGCCTAGGGAGATTAGAGTATCGGTCGA,4.08
14,CCCTCCCCTCCCCCCACTCAAAATAGGAGTGCCTAGGGAGATTAGAGTATCGGTCGA,4.52
15,CAAAGGTCATAATTTGATCCAGTGTGCAAAGCCTAGGGAGATTAGAGTATCGGTCGA,3.35
16,CTGTCACACTTGCCCTTTGCCCTCACTGGTGCCTAGGGAGATTAGAGTATCGGTCGA,7.1
17,AAGCATTTGGAGATTGCCACCTTGGTGAGAGCCTAGGGAGATTAGAGTATCGGTCGA,0.715
18,AGTGGACTTTGACCTTGTTTTCAATGACTAGCCTAGGGAGATTAGAGTATCGGTCGA,7.31
19,CTGCAAAGAAGTCAAACTTTGGACCCACTGGCCTAGGGAGATTAGAGTATCGGTCGA,5.97
20,CCGCAGTGGGAGAGCAAGGGTCAAGGGTCAGCCTAGGGAGATTAGAGTATCGGTCGA,6.65
21,TTCAGCCATTTTATGACCATGAGGTGACGGGCCTAGGGAGATTAGAGTATCGGTCGA,1.6
